The structures appear in SMILES notation. Hit rate of the full screen: of about 1,000 compounds, fewer than 10 were called active.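 Rule for the calls: active = fitted half-maximal concentration no higher than twice the top valid tested dose, with signal falling; inconclusive = flat curve with 30 to 70% inhibition, or poor fit; inactive = the rest.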 These entries were drawn from the full list. Entries with a potency or affinity are not part of this list.

The target in the experiment is Golgi-associated PDZ and coiled-coil motif-containing protein (Homo sapiens) (UniProt Q9HD26). The experiment can be described thus: CAL PDZ domain peptide-binding inhibitors, dose response, biochemical, fluorescence polarization, untagged CAL PDZ, cherry-pick, set 2 (AID 602254).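 Note: more negative means stronger blocking of peptide binding.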 The following applies: Purified CAL PDZ, TMR peptide fluorescence polarization; series mostly up to 60 µM.
Consider `C=CCNC(=S)NNC(=O)c1ccc(C)c(Cl)c1`, for which the outcome was inactive. The entry for `Cc1ccc(S(=O)(=O)c2nc(NN(C)C)sc2Cl)cc1` is “inactive”; for `CC(=O)c1cccc(CN2CCN(CC=C(C)C)C(CCO)C2)c1` (stereo unspecified) it is “inactive”; for `CC1CCN(C(=O)CNC(=O)c2ccc(Cl)cc2Cl)CC1` it is “inactive”. Take `CCn1nnc(NC(=O)Cc2ccc(Cl)cc2)n1`: the compound was classed as inactive. In the case of `O=C(Nc1cccc(-n2cnnn2)c1)c1ccc(OC(F)(F)F)cc1` it was “inactive”; in that of `O=C(c1cc(COc2ccccc2)on1)N1CCCC(CN2CCOCC2)C1` (stereo unspecified), “inactive”. In the case of `CC(C)(C)n1ncc2c(=O)n(Cc3ccc(Cl)c(Cl)c3)cnc21` it was “inactive”. `CSc1ccccc1OCc1cc(C(=O)N2CCN(c3ccccc3)CC2C)no1` (stereo unspecified): the compound was called inactive. The entry for `COc1cc(C(=O)NNC(=O)c2ccc3c(c2)OCCO3)cc(OC)c1OC` is “inactive”; for `COc1cc(S(=O)(=O)Nc2ccc(C(=O)NCC(=O)O)cc2)ccc1NC(C)=O` it is “inactive”.

As to `O=C(N/N=C/c1cccnc1)c1[nH]ncc1Br`, the compound was called inactive. Consider `CCOC(=O)c1ccc(NC(=O)C2CCCO2)cc1` (stereo unspecified), for which the call was inactive. The entry for `CC(=O)c1cccc(NC(=O)CCNC(=O)c2cccc(C)c2)c1` is “inactive”; for `COc1cc(OC)c(C(=O)NCc2ccc3c(c2)OCO3)cc1OC` it is “inactive”.

As for `CC1CC(C)CN(C(=O)CCn2c(=O)oc3ccccc32)C1` (stereo unspecified), the outcome was inactive. The entry for `Cc1ccc(CNS(=O)(=O)c2ccc(C(F)(F)F)cc2)n1C` is “inactive”; for `Cc1ccc2nc(N3CCN(Cc4nnnn4C4CCCC4)CC3)c(C#N)cc2c1` it is “inactive”. `Cc1ccc(Cn2c(=O)n(CCC(=O)NCc3ccc4c(c3)OCO4)c(=O)c3ccccc32)cc1`: the call was inactive.

With `Cc1ccc2c(c1)N(CC(=O)Nc1ccccc1F)C(=O)CO2`, the result was inactive. On to `CC(C)(C)OC(=O)N1CCC(NC(=O)c2[nH]cnc2C(=O)Nc2cccc(Cl)c2)CC1`, for which the call was inactive. Consider `COC(=O)c1ccc(OCC(O)CN2CCc3cc(OC)c(OC)cc3C2c2ccccc2)cc1` (stereo unspecified), for which the compound was classed as inactive. The entry for `COc1ccccc1OCC(O)Cn1nc(C)cc1C` (stereo unspecified) is “inactive”; for `O=C(O)c1ccccc1CSc1nnnn1-c1ccccc1` it is “inactive”.

Consider `CC(C)c1ccc(NC2CCCN(C(=O)c3ccnn3C)C2)cc1` (stereo unspecified), for which the outcome was inactive. In the case of `c1ccc(-c2ccccc2OCCOCCN2CCc3ccccc3C2)cc1` it was “inactive”. Turning to `CCOc1ccccc1C(=O)NCC(=O)OCc1csc(CC(=O)Nc2ccc(C)cc2)n1`, the result was inactive.

Turning to `CCCn1nnc(NC(=O)c2ccc3c(c2)OCO3)n1`, the compound was classed as inactive.

`CC(=O)n1nc(-c2ccccc2)nc1NCc1cccs1`: the call was inactive.

Consider `C/C(=N\OC(=O)c1cccc(C(F)(F)F)c1)c1sc(-c2ccccc2)nc1C`, for which the compound was classed as inactive.

`COc1ccccc1-c1c(C)nn2c(N)c(-c3ccccc3)cnc12`: the outcome was inactive.

In the case of `CC(=O)c1ccc(OCc2cc(C(=O)NCCc3ccc(Cl)cc3)no2)cc1`, the result was inactive. As to `Cc1c(C(=O)N2CCCCC2)c(S(=O)(=O)NCc2ccc(Cl)cc2)c(C)n1C`, the compound was called inactive. In the case of `O=C(c1ccc(S(=O)(=O)NCC2CCCO2)cc1)N1CCN(c2ccccc2)CC1` (stereo unspecified), the result was inactive. In the case of `O=C(Nc1cccc(C(=O)N2CCCCC2)c1)C1CC1` it was “inactive”.

For the compound `CCCN(CC(=O)Nc1ccccc1C)C(=O)CCCc1c[nH]c2ccccc12`, the compound was called inactive. In the case of `O=C(COC(=O)Cc1c(F)cccc1Cl)NC(=O)c1ccccc1` it was “inactive”. In the case of `Cc1ccccc1C(=O)NN1CCOCC1` it was “inactive”; in that of `COc1ccc(CN(C)C(=O)CNC(=O)CNC(=O)c2ccc(Cl)cc2Cl)cc1F`, “inactive”; in that of `Cc1ccc(NC(=O)c2c(-c3ccccc3)noc2C)nc1`, “inactive”. For the compound `Cc1[nH]c2c(C(=O)N3CCCC(CCC(=O)NCc4ccccc4F)C3)cccc2c1C` (stereo unspecified), the compound was classed as inactive.

Consider `Cc1ccc(C(C)C)cc1OCCn1cncn1`, for which the outcome was inactive. Turning to `COCC(C)N1CCC(Oc2cccc(C(=O)NCCc3ccccc3)c2)CC1` (stereo unspecified), the call was inactive. On to `CC(=O)Nc1sc2c(c1C(N)=O)CCC2`, for which the call was inactive. The entry for `CCOc1ccc(NC(=O)CN(C)S(=O)(=O)c2cccs2)cc1` is “inactive”. The entry for `CCCCCN1CSC(=S)N(Cc2ccccc2)C1` is “inactive”; for `COc1ccc(/C=N/NC(=O)CNC(=O)c2ccncc2)cc1OC` it is “inactive”. The entry for `O=C(Nc1ccccc1Cl)N1CCN(c2ccc3nnc(-c4ccccc4)n3n2)CC1` is “inactive”; for `CC(=O)Nc1ccc(-c2cc(NC(C)=O)n(-c3ccccc3)n2)cc1` it is “inactive”. With `FC(F)(F)c1ccccc1NC(=S)N1CCCC1`, the compound was classed as inactive.

With `COc1ccc(S(=O)(=O)N(C(C)=O)c2ccc3oc(=O)sc3c2)cc1`, the outcome was inactive.

Take `CCN(c1ccccc1)S(=O)(=O)c1ccc(C(=O)N2CCN(c3ccccc3)CC2)cc1`: the compound was called inactive. In the case of `Cc1cc(C)c(C#N)c(Nc2cccc(C)c2C)n1`, the compound was classed as inactive. In the case of `COc1ccc(Br)cc1CNc1ccc2[nH]c(=O)[nH]c2c1` it was “inactive”; in that of `Cc1ccc(OCC(=O)N2CCN(C(=O)c3cccs3)CC2)cc1`, “inactive”; in that of `O=S(=O)(c1ccccc1)N(CC(O)COc1ccccc1)c1ccccc1` (stereo unspecified), “inactive”. The entry for `COc1ccccc1N(CC(=O)N1CCN(c2ccccc2)CC1)S(=O)(=O)c1ccc(C)cc1` is “inactive”.

`CC(C)=C1C(=O)NN(c2cccc(Cl)c2)C1=O`: the outcome was inactive. With `O=C(c1ccc(-c2ccccc2)cc1)N1CCN(c2ccccn2)CC1`, the result was inactive. `Cc1cc(Br)ccc1NC(=O)CN1CCN(c2ccccn2)CC1`: the result was inactive. In the case of `COCC(=O)N1CCC(Oc2ccc(C(=O)NCc3cnc(C)cn3)cc2)CC1` it was “inactive”; in that of `Cc1ccc(S(=O)(=O)N(C)C)cc1NC(=S)N1CCc2ccccc21`, “inactive”; in that of `C/C(CC(=O)Nc1ccc2c(c1)OCCO2)=N\NC(=O)COc1ccc(Cl)c(C)c1`, “inactive”. The entry for `COc1ccc(C(=O)NCC(=O)NCc2ccncc2)cc1` is “inactive”; for `Cn1nc(C(=O)Nc2nc(-c3ccccn3)cs2)c2ccccc2c1=O` it is “inactive”. The entry for `Cc1ccsc1C(=O)NNC(=O)c1cccc(S(=O)(=O)N2CCCC2)c1` is “inactive”; for `Cc1ccc(C(=O)Nc2cccc(C(=O)N3CCOCC3)c2)cc1Cl` it is “inactive”.

Take `COc1ccc(OCC(=O)Nc2ccccc2C(=O)N2CCOCC2)cc1`: the result was inactive.

With `O=C(Nc1ccccc1C(=O)O)c1cccc(N2C(=O)c3ccccc3C2=O)c1`, the result was inactive. In the case of `Cc1cccc(OCCCn2c(CO)nc3ccccc32)c1` it was “inactive”; in that of `O=c1[nH]c2ccccc2cc1CN(CC1CCCO1)S(=O)(=O)c1ccccc1` (stereo unspecified), “inactive”.

For the origin of these results see PubChem BioAssay AID602254 (Broad Institute, 2012).
